Data: the supplement of paper PMC12645437, “Orthogonal IMiD-Degron Pairs Induce Selective Protein Degradation in Cells” (ACS Chemical Biology, 2025)
Over roughly 8,300 sequences, “log2 fold change of degron read counts, EGFP-low vs EGFP+ sorted cells (limma voom), compound-induced degradation” has its median near -1.1; the highest 2% begin near 3.2. This excerpt belongs to a sample that is enriched for the highest values.

T1: CRBN, Q96SW2
T1 chain: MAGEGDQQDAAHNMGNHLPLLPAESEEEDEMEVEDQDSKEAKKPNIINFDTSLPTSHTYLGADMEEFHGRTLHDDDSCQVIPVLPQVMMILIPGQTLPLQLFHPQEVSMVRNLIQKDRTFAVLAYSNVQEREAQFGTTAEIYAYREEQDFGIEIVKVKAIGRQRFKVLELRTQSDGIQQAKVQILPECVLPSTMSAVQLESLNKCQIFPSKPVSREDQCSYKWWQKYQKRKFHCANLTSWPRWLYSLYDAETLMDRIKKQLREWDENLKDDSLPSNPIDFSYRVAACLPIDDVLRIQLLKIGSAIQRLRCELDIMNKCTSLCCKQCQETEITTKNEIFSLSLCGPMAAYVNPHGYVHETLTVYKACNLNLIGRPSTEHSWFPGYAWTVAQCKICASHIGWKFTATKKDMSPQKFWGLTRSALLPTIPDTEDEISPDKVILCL

B1: 46F_47K_49P_50V_52G_53A_54E_55F_67L_, Q9UKT9 (peptide)
chain: FKCPVCGAEFTQKGNLLRHIKL
B2: 46F_47N_49N_50I_52G_53A_54A_55F_67L_, Q9UKT9 (peptide)
chain: FNCNICGAAFTQKGNLLRHIKL
B3: 46L_47V_49P_50I_52G_53F_54H_55C_67L_, Q9UKT9 (peptide)
chain: LVCPICGFHCTQKGNLLRHIKL
B4: 46L_47Q_49P_50I_52G_53F_54H_55C_67L_, Q9UKT9 (peptide)
chain: LQCPICGFHCTQKGNLLRHIKL
B5: 46L_47S_49P_50I_52G_53F_54H_55C_67L_, Q9UKT9 (peptide)
chain: LSCPICGFHCTQKGNLLRHIKL
B6: 46L_47Y_49P_50I_52G_53F_54H_55C_67L_, Q9UKT9 (peptide)
chain: LYCPICGFHCTQKGNLLRHIKL
B7: 46L_47W_49P_50I_52G_53F_54H_55C_67L_, Q9UKT9 (peptide)
chain: LWCPICGFHCTQKGNLLRHIKL
B8: 46L_47E_49P_50I_52G_53F_54H_55C_67L_, Q9UKT9 (peptide)
chain: LECPICGFHCTQKGNLLRHIKL
B9: 46L_47N_49P_50I_52G_53F_54H_55C_67L_, Q9UKT9 (peptide)
chain: LNCPICGFHCTQKGNLLRHIKL
B10: 46L_47M_49P_50I_52G_53F_54H_55C_67L_, Q9UKT9 (peptide)
chain: LMCPICGFHCTQKGNLLRHIKL
B11: 46L_47H_49P_50I_52G_53F_54H_55C_67L_, Q9UKT9 (peptide)
chain: LHCPICGFHCTQKGNLLRHIKL
B12: 46L_47T_49P_50I_52G_53F_54H_55C_67L_, Q9UKT9 (peptide)
chain: LTCPICGFHCTQKGNLLRHIKL
B13: 46L_47D_49P_50I_52G_53F_54H_55C_67L_, Q9UKT9 (peptide)
chain: LDCPICGFHCTQKGNLLRHIKL
B14: 46L_47F_49P_50I_52G_53F_54H_55C_67L_, Q9UKT9 (peptide)
chain: LFCPICGFHCTQKGNLLRHIKL
B15: 46L_47A_49N_50Q_52G_53F_54R_55C_67L_, Q9UKT9 (peptide)
chain: LACNQCGFRCTQKGNLLRHIKL
B16: 46F_47S_49P_50I_52G_53R_54L_55F_67L_, Q9UKT9 (peptide)
chain: FSCPICGRLFTQKGNLLRHIKL
B17: 46F_47V_49P_50Q_52G_53A_54L_55F_67L_, Q9UKT9 (peptide)
chain: FVCPQCGALFTQKGNLLRHIKL
B18: 46F_47G_49E_50I_52G_53A_54W_55F_67L_, Q9UKT9 (peptide)
chain: FGCEICGAWFTQKGNLLRHIKL

Molecular target: T1, CRBN, Q96SW2
Assay: log2 fold change of degron read counts, EGFP-low vs EGFP+ sorted cells (limma voom), compound-induced degradation; higher = more compound-induced degradation of the degron-EGFP fusion; degrons are variants of IKZF1/3 zinc finger 2; compound dose not given here
Conditions: Jurkat, 18 h
[1] = compound: compound 19 (5-tert-butyl-thalidomide)
[2] = compound: compound 22 (5-morpholino-thalidomide)
[3] = compound: compound 33 (diphenyl IMiD analogue)
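Further: pooled lentiviral library of zinc finger degron-EGFP fusions in mCherry-positive Jurkat cells, FACS-sorted after compound exposure, with degron abundance counted by next-generation sequencing.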

Sequence	log2 fold change of degron read counts [1]	log2 fold change of degron read counts [2]	log2 fold change of degron read counts [3]	log2 fold change of degron read counts (compound: thalidomide)
B1	-1.33	-1.7	-2.52	-0.999
B2	1.61	0.951	0.00357	-0.128
B3	0.161	2	1.81	2.57
B4	0.55	1.17	1.51	3.3
B5	2.37	2.02	2.39	2.28
B6	3.13	3.49	2.61	1.83
B7	2.74	3.54	2.74	1.65
B8	-0.151	-0.655	1.91	2.84
B9	1.34	0.56	0.934	1.12
B10	0.0156	1.21	2.51	2.06
B11	2.33	2.45	2.55	1.95
B12	1.1	2.57	2.47	2.78
B13	1.47	0.38	0.522	1.41
B14	2.94	3.37	2.6	1.88
B15	-0.828	-1.5	-1.86	-1.22
B16	-0.866	-1.05	1.44	-0.361
B17	-2.37	-1.48	-0.389	-0.926
B18	-0.259	-1.17	0.513	-0.936
